For the first test, the system named is PXR homodimer (NR concentration 270 nM). Briefly: PBM binding z-score (relative to random genomic background probes); higher = stronger binding; sequences stand for … in GC…GCGATTGACAGCGTAGAATGAAGG
The method, boiled down:
(§1)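 For binding z-scores, the reference was random background probes on custom Agilent 4×180K protein-binding microarrays. These arrays were incubated 1 h with ligand-free nuclear receptor dimers in PBS pH 7.4, 2% milk, 0.02% Triton X-100, 1 mM DTT, 0.2 mg/mL BSA and 0.4 mg/ml salmon testes DNA. Fluorescence was scanned after antibody detection of each partner (one per run) and regression-normalized.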
Take AGAATGTGGTTATACGTAGATCAGGGAAGAAAGT: the PBM binding z-score turned out to be 0.82.

GCTCGGAGGACAAGGTCAGAGCTTTGTCCGTAGA yielded a PBM binding z-score of -0.264.

Sequence CGTCAAAGTTCAACTAAGGTAGCGTAAAGCACGC gave a PBM binding z-score of 4.13.

As for CCTTACGGGTCAAGCTTATAGCACGGGTGGTACG, the PBM binding z-score is -0.265.

TTACCAAGGTGAGCTGAGGTCGTTGACCCAACTC yielded a PBM binding z-score of 0.193.

ATCTCGAGGTAAAGATAGTTCAGTGAATGCAAAT had a PBM binding z-score of 0.66.

In turn, GCGACTGGGGCAAAGCAGGTTACCATAAGGTTGG registered a PBM binding z-score of -0.59.

Sequence CCCTACGGGTCAAGGTTATAGCACGGGTGGTACG returned a PBM binding z-score of 0.417.

TCATTTAGGTAATACAGGTGAAAGTCGGCATCTA had a PBM binding z-score of 0.701.

For the sequence CCTCGGAGGAGAACAGGAGGTCAGAGCTGCCAGA, the PBM binding z-score came out at 0.761.

The sequence CCTGCTAGGTCATCGTCAGCTAATCTACAGTATG registered a PBM binding z-score of -0.29.

CGTCCATGGTCAATGCTAGGTCAGTGAAAGCATT displayed a PBM binding z-score of -0.367.

Sequence AGAACGAGGGCCCGCTGAGTTGATAGCAGAGTAG yielded a PBM binding z-score of -1.05.

CCGCGGAGGACAGAAGGTCAGAGCTGTCCGCTTT came in with a PBM binding z-score of -0.53.

TCTTGTAGATCAAGCAGGTTATGAAAGCCTGAGT had a PBM binding z-score of 0.201.

On to ACTAGCAAGCCAAGGGTCACTCAAGATTAGTCCG, for which the PBM binding z-score was found to be 0.0127.

CTACCAAGGTGAACAAGGTCGCTGATTACTATTC had a PBM binding z-score of 0.349.

On to TCGAGTAGGTTACCAATGGGGTATTCAGCTTTCT, for which the PBM binding z-score was -0.757.

A further test deals with RARa:RXR (NR concentration 270 nM, RXRa partner concentration 90 nM). The description is as above. A digest of the protocol: as §1
As for CAAACTAGGTCGAAGGTCAAAGTCGAGCCAACCA, the PBM binding z-score stood at 6.95.

For GCGACTGGGGCATCAGCAGGTTACTATAACTTAA, the PBM binding z-score worked out at 0.369.

On to CGAACGAGGCCATGAGTTGATAGCAAATGCCGAT, for which the PBM binding z-score was found to be 0.133.

For ATCGAAATGTCGACGAGGTGAGTATACACCGTTT, the PBM binding z-score stood at 0.312.

Regarding CCTACTGCGCCAAAAAGGTCATTGATGCCGATAA, the PBM binding z-score is 5.58.

In turn, TAGCCTAGGTCATGCGAGCCAGTATAGTGTCGGC had a PBM binding z-score of 2.33.

Regarding CCTATTTGGTCAAGGTCACACACGCTATAGGTAC, the PBM binding z-score came to 4.39.

GGAAAGAGGGCAAGTTGATAGCAGAGTTTGATGG came in with a PBM binding z-score of 0.849.

As to ATACGTAGGTTAGCTGGGGTCATTCAGACTAGGC, the PBM binding z-score was found to be 5.33.

For GGAACGAGGGCAAGTTTATAGCAGAGTTTGATGG, the PBM binding z-score amounted to 0.25.

On to TAGCCTAGGTCAGATCGGGCCAGTTTACGCTATA, for which the PBM binding z-score was determined as 0.463.

Sequence CCTTACGGCTCACGAGGTTATAGCACGACGAGCG yielded a PBM binding z-score of 0.918.

GCTTTTAGATCAAGGTTAAGAAAGACTAAGCTAA returned a PBM binding z-score of 1.07.

As to CGTCCAAGGTTAAAGGTCAGTGAAGAGATGACGG, the PBM binding z-score turned out to be 7.42.

AGAATGAGGTTGTACGTAGATCAGGGAAGAAAGT showed a PBM binding z-score of 0.411.

In turn, CCTAGCAGTCCAATCTGGGTCACTCAAGGCTTGA showed a PBM binding z-score of 1.58.

As for AGAACGAGGGCACGCTGAGTCGATAGCAGAGTAG, the PBM binding z-score was determined as 0.489.

Sequence AGAATGAGGTTATACGTATATCAGGGAAGAAAGT displayed a PBM binding z-score of 1.92.

TCTAGTTGGTCAATGGTCACACACTCGAAATGCG: the PBM binding z-score amounted to 0.893.

GGAACGAGGGCAAAGTAGATAGCATCTGTCGACG showed a PBM binding z-score of 0.38.

AATACAGGGTCACTAGGACAGAGTAGGTACGAAT showed a PBM binding z-score of 4.21.

Turning to GTATCAAGGTGAATAGGTCGTTGATGAGTAGGCG, the PBM binding z-score was determined as 2.01.

AGAATGTGGTTATACGTAGATCAGGGAAGAAAGT yielded a PBM binding z-score of 0.282.

As for GCTCGGAGGACAAGGTCAGAGCTTTGTCCGTAGA, the PBM binding z-score was determined as 2.24.

CGTCAAAGTTCAACTAAGGTAGCGTAAAGCACGC displayed a PBM binding z-score of 3.8.

The sequence CCTTACGGGTCAAGCTTATAGCACGGGTGGTACG gave a PBM binding z-score of 3.81.

In turn, TTACCAAGGTGAGCTGAGGTCGTTGACCCAACTC showed a PBM binding z-score of 2.57.

The sequence ATCTCGAGGTAAAGATAGTTCAGTGAATGCAAAT yielded a PBM binding z-score of 0.499.

In the case of GCGACTGGGGCAAAGCAGGTTACCATAAGGTTGG, the PBM binding z-score came out at 0.0364.

In turn, CCCTACGGGTCAAGGTTATAGCACGGGTGGTACG came in with a PBM binding z-score of 4.27.

Sequence TCATTTAGGTAATACAGGTGAAAGTCGGCATCTA displayed a PBM binding z-score of 1.43.

The sequence CCTCGGAGGAGAACAGGAGGTCAGAGCTGCCAGA returned a PBM binding z-score of 2.19.

The sequence CCTGCTAGGTCATCGTCAGCTAATCTACAGTATG showed a PBM binding z-score of 2.39.

As to CGTCCATGGTCAATGCTAGGTCAGTGAAAGCATT, the PBM binding z-score was found to be 0.816.

As for AGAACGAGGGCCCGCTGAGTTGATAGCAGAGTAG, the PBM binding z-score was -1.3.

In the case of CCGCGGAGGACAGAAGGTCAGAGCTGTCCGCTTT, the PBM binding z-score worked out at 2.3.

The sequence TCTTGTAGATCAAGCAGGTTATGAAAGCCTGAGT registered a PBM binding z-score of 0.334.

ACTAGCAAGCCAAGGGTCACTCAAGATTAGTCCG: the PBM binding z-score came out at 3.79.

In turn, CTACCAAGGTGAACAAGGTCGCTGATTACTATTC registered a PBM binding z-score of 1.89.

Sequence TCGAGTAGGTTACCAATGGGGTATTCAGCTTTCT gave a PBM binding z-score of 0.339.

The subject of the next test is RARa homodimer (NR concentration 270 nM). Described as above. The method, boiled down:
as §1
For the sequence CAAACTAGGTCGAAGGTCAAAGTCGAGCCAACCA, the PBM binding z-score came out at 1.29.

With GCGACTGGGGCATCAGCAGGTTACTATAACTTAA, the PBM binding z-score was -0.337.

Sequence CGAACGAGGCCATGAGTTGATAGCAAATGCCGAT came in with a PBM binding z-score of -0.191.

As for ATCGAAATGTCGACGAGGTGAGTATACACCGTTT, the PBM binding z-score is -0.025.

In turn, CCTACTGCGCCAAAAAGGTCATTGATGCCGATAA displayed a PBM binding z-score of 3.23.

TAGCCTAGGTCATGCGAGCCAGTATAGTGTCGGC displayed a PBM binding z-score of -0.182.

Regarding CCTATTTGGTCAAGGTCACACACGCTATAGGTAC, the PBM binding z-score is 2.51.

In turn, GGAAAGAGGGCAAGTTGATAGCAGAGTTTGATGG showed a PBM binding z-score of 1.34.

ATACGTAGGTTAGCTGGGGTCATTCAGACTAGGC registered a PBM binding z-score of 0.497.

In turn, GGAACGAGGGCAAGTTTATAGCAGAGTTTGATGG returned a PBM binding z-score of -0.0736.

Turning to TAGCCTAGGTCAGATCGGGCCAGTTTACGCTATA, the PBM binding z-score was -1.05.

The sequence CCTTACGGCTCACGAGGTTATAGCACGACGAGCG showed a PBM binding z-score of 0.403.

On to GCTTTTAGATCAAGGTTAAGAAAGACTAAGCTAA, for which the PBM binding z-score was 0.203.

In turn, CGTCCAAGGTTAAAGGTCAGTGAAGAGATGACGG yielded a PBM binding z-score of 1.36.

Sequence AGAATGAGGTTGTACGTAGATCAGGGAAGAAAGT registered a PBM binding z-score of 0.476.

CCTAGCAGTCCAATCTGGGTCACTCAAGGCTTGA came in with a PBM binding z-score of -0.751.

The sequence AGAACGAGGGCACGCTGAGTCGATAGCAGAGTAG came in with a PBM binding z-score of -0.608.

Regarding AGAATGAGGTTATACGTATATCAGGGAAGAAAGT, the PBM binding z-score stood at 0.666.

Regarding TCTAGTTGGTCAATGGTCACACACTCGAAATGCG, the PBM binding z-score was found to be 0.846.

On to GGAACGAGGGCAAAGTAGATAGCATCTGTCGACG, for which the PBM binding z-score was -0.526.

In turn, AATACAGGGTCACTAGGACAGAGTAGGTACGAAT returned a PBM binding z-score of 1.62.

Consider GTATCAAGGTGAATAGGTCGTTGATGAGTAGGCG, for which the PBM binding z-score was 0.786.

Sequence AGAATGTGGTTATACGTAGATCAGGGAAGAAAGT returned a PBM binding z-score of 0.734.

Consider GCTCGGAGGACAAGGTCAGAGCTTTGTCCGTAGA, for which the PBM binding z-score was -0.542.

CGTCAAAGTTCAACTAAGGTAGCGTAAAGCACGC returned a PBM binding z-score of 2.16.

As to CCTTACGGGTCAAGCTTATAGCACGGGTGGTACG, the PBM binding z-score turned out to be 0.95.

TTACCAAGGTGAGCTGAGGTCGTTGACCCAACTC showed a PBM binding z-score of -0.539.

In turn, ATCTCGAGGTAAAGATAGTTCAGTGAATGCAAAT showed a PBM binding z-score of -0.0875.

In the case of GCGACTGGGGCAAAGCAGGTTACCATAAGGTTGG, the PBM binding z-score is -0.818.

As to CCCTACGGGTCAAGGTTATAGCACGGGTGGTACG, the PBM binding z-score was found to be 1.19.

In the case of TCATTTAGGTAATACAGGTGAAAGTCGGCATCTA, the PBM binding z-score stood at 2.03.

CCTCGGAGGAGAACAGGAGGTCAGAGCTGCCAGA registered a PBM binding z-score of 0.495.

In the case of CCTGCTAGGTCATCGTCAGCTAATCTACAGTATG, the PBM binding z-score was -0.471.

For CGTCCATGGTCAATGCTAGGTCAGTGAAAGCATT, the PBM binding z-score was -0.251.

In the case of AGAACGAGGGCCCGCTGAGTTGATAGCAGAGTAG, the PBM binding z-score was -1.68.

For the sequence CCGCGGAGGACAGAAGGTCAGAGCTGTCCGCTTT, the PBM binding z-score is -0.744.

TCTTGTAGATCAAGCAGGTTATGAAAGCCTGAGT: the PBM binding z-score was -0.519.

In turn, ACTAGCAAGCCAAGGGTCACTCAAGATTAGTCCG displayed a PBM binding z-score of 0.419.

Regarding CTACCAAGGTGAACAAGGTCGCTGATTACTATTC, the PBM binding z-score is -0.144.

Turning to TCGAGTAGGTTACCAATGGGGTATTCAGCTTTCT, the PBM binding z-score is -0.642.

For the origin of these results see the supplement of paper PMC6555819.
